High-throughput results as filed in PubChem BioAssay.
In the library only some 1.3% were active in any assay of this set; here they are far more common.
TRPV1 ag: HTS Assay for Compounds that Act as Agonists of the Vanilloid Receptor 1; 320,000 compounds, 0.19% hits; activation, % at 8.33 µM; Transient receptor potential cation channel subfamily V member 1 (Homo sapiens), Q8NER1; TRPV1-expressing cells, Fluo-8 calcium influx, agonist mode; in the data active = activation above about 80%; inconclusive = between about 30% and that limit; also: 0% is about no effect
Target sequence (Q8NER1 whole entry, looked up): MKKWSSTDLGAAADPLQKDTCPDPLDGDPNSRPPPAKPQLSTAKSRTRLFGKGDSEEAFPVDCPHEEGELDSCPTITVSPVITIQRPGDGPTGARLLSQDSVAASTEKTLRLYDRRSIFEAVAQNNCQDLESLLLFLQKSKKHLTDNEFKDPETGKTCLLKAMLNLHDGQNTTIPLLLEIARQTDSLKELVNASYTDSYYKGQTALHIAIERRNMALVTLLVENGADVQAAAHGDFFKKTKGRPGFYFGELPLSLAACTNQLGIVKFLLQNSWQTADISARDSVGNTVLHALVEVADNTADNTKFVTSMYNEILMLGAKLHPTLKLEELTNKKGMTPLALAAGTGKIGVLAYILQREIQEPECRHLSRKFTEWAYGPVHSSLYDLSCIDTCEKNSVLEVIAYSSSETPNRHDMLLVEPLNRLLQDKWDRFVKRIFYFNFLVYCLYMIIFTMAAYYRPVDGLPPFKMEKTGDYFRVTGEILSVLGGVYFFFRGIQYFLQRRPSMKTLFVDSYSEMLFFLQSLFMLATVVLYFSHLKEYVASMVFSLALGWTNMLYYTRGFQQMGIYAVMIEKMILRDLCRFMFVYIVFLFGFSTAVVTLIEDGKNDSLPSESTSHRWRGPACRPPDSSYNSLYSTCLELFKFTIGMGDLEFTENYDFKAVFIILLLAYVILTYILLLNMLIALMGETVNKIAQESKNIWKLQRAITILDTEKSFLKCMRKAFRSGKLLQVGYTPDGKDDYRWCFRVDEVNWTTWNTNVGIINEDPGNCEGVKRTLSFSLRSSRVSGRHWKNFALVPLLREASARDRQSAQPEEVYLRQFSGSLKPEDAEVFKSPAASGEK
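Cells expressing TRPV1 were dye-loaded with Fluo-8 and read kinetically: 10 s baseline, 3 min after compound (agonist portion), then 2 min after EC20 capsaicin (allosteric enhancer portion). Calcium-bound dye fluorescence at 480/520 nm.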
KCNH2 3.1 inh: qHTS for Inhibitors of KCHN2 3.1: Mutant qHTS. Potassium voltage-gated channel subfamily H member 2, brain isoform KCNH2 3.1 (human). U2OS KCNH2 3.1, thallium flux FluxOr; stronger effect = lower value. activity change, % (tested at about 1.8 µM). 340,000 compounds, 0.95% hits;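 active = maximum activity change below -70%; inconclusive = maximum activity change from -70% to -50%; inactive = maximum activity change above -50%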;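 also: thallium influx rate constant from kinetic fluorescence after stimulation buffer; % is scaled to controls: 0 for no effect and ±100 for the full control effect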
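Measured as rate of thallium-driven FluxOr signal in transduced U2OS cells carrying the 3.1 channel, read kinetically for 2 min upon stimulation; values are rate constants scaled to DMSO control wells.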
TRPV1 PAM: HTS Assay for Compounds that Act as Potentiators of the Vanilloid Receptor 1; Transient receptor potential cation channel subfamily V member 1 (Homo sapiens), Q8NER1; TRPV1-expressing cells, Fluo-8 calcium influx, capsaicin EC20 potentiation; potentiation, % at 8.33 µM; 320,000 compounds, 0.02% hits; in the data active = potentiation above about 80%; inconclusive = between about 30% and that limit; also: 0% is about no effect
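Fluo-8 calcium influx in TRPV1-expressing cells, kinetic read (ex 480/em 520 nm). Compound added and read 3 min for agonist activity, followed by capsaicin at EC20 final and 2 min further read for enhancement.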
KCNH2 WT inh: qHTS for Inhibitors of KCHN2 3.1: Wildtype qHTS; Voltage-gated inwardly rectifying potassium channel KCNH2 (Homo sapiens), Q12809; U2OS, BacMam KCNH2, thallium flux FluxOr; stronger effect = lower value; 340,000 compounds, 0.37% hits; activity change, % at 1.84 µM;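 active = maximum activity change below -70%; inconclusive = maximum activity change between -70% and -50%; inactive = maximum activity change above -50%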; also: % is scaled to controls: 0 for no effect and ±100 for the full control effect
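U2OS cells were transduced with wild-type KCNH2 virus (2.03 x 10^8 / mL) for 4 h at room temperature, then cultured overnight at 37 C. Thallium flux was read with FluxOr dye. Rate constants were normalized to DMSO controls.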
* = called active by the depositor; ? = inconclusive; / = no result given.

SMILES	TRPV1 ag	KCNH2 3.1 inh	TRPV1 PAM	KCNH2 WT inh
NNC(=O)CN1C(CN2CCOCC2)=Nc2ccc(Br)cc2C1c1ccccc1 (stereo unspecified)	-2	-73*	14	-32
CC(C)(C)c1csc(NC(=O)c2ccccc2O)n1	24	-11	-17	2
CCCCOc1ccc(/C=N/Nc2cc(N3CCOCC3)nc(C)n2)cc1	-7	-95*	2	4
Cc1ccc(C(OCC(O)CN2CCCCC2)c2ccccc2)cc1 (stereo unspecified)	-1	-34	4	7
CCCCN(C(=O)COC(=O)CSc1ccc([N+](=O)[O-])cc1)c1c(N)n(CCC)c(=O)[nH]c1=O	-2	-115*	6	-3
CCCC(=O)NC(c1ccccc1)c1ccc2cccnc2c1O (stereo unspecified)	3	-4	12	-262*
CSc1nsc(SC)c1NC(=O)Nc1ccccc1C	-6	-84*	10	-4
Cn1c(CNC(=O)CNC(=O)c2ccc(C(C)(C)C)cc2)cc(=O)n(C)c1=O	-3	6	-1	-16
Cc1ccc(N2CC(C(=O)N3CCN(C(=O)c4ccco4)CC3)CC2=O)cc1 (stereo unspecified)	0	-29	-5	52
CN1C(=O)[C@H]2[C@@H](c3ccc(C(F)(F)F)cc3)N[C@]3(CCCN(Cc4cccn4C)C3=O)[C@H]2C1=O	/	18	/	0
CCOc1ccccc1N1CCN(CC(O)COCc2cccs2)CC1 (stereo unspecified)	-1	-28	6	14
O=C(Cn1c(=O)oc2cc(S(=O)(=O)N3CCCCC3)ccc21)N1CCCCC1	2	-106*	-6	-22
CNC(=O)c1csc(-c2ccncc2)n1	2	/	-10	-2
Fc1ccc(OCc2nc(-c3ccncc3)n[nH]2)cc1	2	-11	?	8
CCCCNc1c(-c2cccc(-c3ccc(OC)cc3)c2)nc2ccc(C)cn12	?	-27	0	-36
Cc1ccc(C)c(CN2CCC(CNC(=O)Nc3ccc(Br)cc3F)CC2)c1	1	-71*	-4	-19
CCC(=O)N1CCN(c2ccc(NC(=O)c3cccs3)cc2)CC1	1	6	1	8
CCC(=O)N1CCN(c2ccc(NC(=O)c3cc4ccccc4o3)cc2Cl)CC1	8	-88*	-8	20
CCc1ccccc1N(C)S(=O)(=O)c1ccc2[nH]cc(C(=O)N3CCc4ccccc43)c(=O)c2c1	-4	-85*	9	-24
Cc1ccc(S(=O)(=O)NCC(=O)N(CC(=O)NCC2CCCO2)Cc2ccccc2Cl)cc1 (stereo unspecified)	4	5	-11	-233*
C/C(=N\NC(=O)Cc1ccc(Cl)cc1)c1cccc(NC(=O)c2cccnc2)c1	-1	0	16	-2
O=C(CN1CCN(c2ccc(Cl)cc2)CC1)NCc1ccccc1	24	/	-3	24
CSc1nsc(SC)c1NC(=O)N1CCCCC1	-2	3	10	-3
COc1cc(-c2nnc(SCC(=O)Nc3ccc(C(=O)O)cc3)o2)cc(OC)c1OC	/	-9	/	-6
Cc1ccc(S(=O)(=O)N2CCOCC2)cc1C(=O)Nc1ccncc1	-2	-5	-11	-12
SMILES	TRPV1 ag	KCNH2 3.1 inh	TRPV1 PAM	KCNH2 WT inh
Cc1ccc(C)c(CN2CCC(CNC(=O)Nc3ccc(Cl)cc3)CC2)c1	19	-88*	-19	-9
CCn1nc(C)c(CN2CCC(C(=O)Nc3cccc(-c4cccc(F)c4)c3)CC2)c1C	14	-78*	28	?
Cc1ccc(-c2nnc(SCC(=O)Nc3ccc(S(=O)(=O)N4CCCCCC4)cc3)o2)cc1	-3	-13	-1	-13
CC(=O)Nc1ccc(NC(=S)NC(=O)c2ccc(-c3ccccc3)cc2)cc1	/	-28	/	1
CCOc1ccc(C(=O)Nc2ccc(NC(=O)c3cccs3)cc2)cc1[N+](=O)[O-]	1	-99*	-19	-81*
CCOC(=O)N1CCC(N(CCOC)C(=S)Nc2cccc(SC)c2)CC1	5	0	-5	3
CC(OC(=O)c1cc(Br)ccc1O)C(=O)Nc1ccc(S(=O)(=O)N2CCCC2)cc1 (stereo unspecified)	7	-91*	13	-3
Cc1cc(OCC(=O)Nc2ccc(CN3CCCCC3)cc2)ccc1Cl	1	-86*	0	13
CC1CCN(CC(=O)Nc2cccc([N+](=O)[O-])c2)CC1	1	6	-10	62
Cc1cc(C)c(CN2CCCC(CNC(=O)c3ccc(F)cc3)C2)c(-n2cccn2)c1 (stereo unspecified)	4	-111*	-12	-85*
Cc1ccccc1OCC(O)Cn1c(=N)n(Cc2ccccc2)c2ccccc21 (stereo unspecified)	5	?	14	-2
Cc1cc(CN2CCC(n3nccc3NC(=O)c3ccccc3Cl)CC2)cc(C)c1O	-5	-77*	11	-1
COc1cc2c(=O)n(CCC(=O)NCC3CCCO3)c(=O)n(CC(=O)Nc3ccc(F)cc3)c2cc1OC (stereo unspecified)	1	-20	4	10
CCc1cccc(CC)c1NC(=O)C1CCN(C(=O)c2ccco2)CC1	1	-21	0	-5
CCCCCCC(=O)Nc1ccc(C(=O)N/N=C/c2cccnc2)cc1	86*	-24	13	-9
O=C(CSc1nc2ccccc2c(=O)n1Cc1ccc(F)cc1)NCc1cccs1	14	-95*	-29	-26
COc1ccccc1CNC(=O)CN1C(=O)NC2(CCCc3sccc32)C1=O (stereo unspecified)	-1	10	21	-236*
Cc1ccc(-c2csc(NC(=O)c3cccc(S(=O)(=O)N4CCN(C)CC4)c3)n2)cc1	-3	-79*	0	-2
OC(CCCN1CCCCC1)(c1ccccc1)c1ccc(C(F)(F)F)cc1 (stereo unspecified)	/	-73*	/	2
COc1ccc(-c2nc3ccc(C)cn3c2NCc2ccc3c(c2)OCO3)cc1	81*	-35	5	40
CCN(CCCNC(=O)CCn1c(=S)[nH]c2cc3c(cc2c1=O)OCO3)c1cccc(C)c1	6	-3	-8	3
COCCSc1ccccc1C(=O)N1CCOCC1	-2	-86*	3	-4
O=C(O)c1ccccc1C(=O)c1ccc2c(c1)CCC2	-2	-17	15	13
CC(C)CCC(CCNCc1ccccn1)c1ccc2c(c1)OCO2 (stereo unspecified)	?	-95*	-13	?
COc1ccc(OC)c(CN2CCC(CO)(CCOc3ccccc3)CC2)c1	-2	-75*	4	69
COc1ccc(C(=O)N2CCN(c3ccc(NC(=O)c4cccs4)cc3)CC2)cc1	-2	-92*	7	12
